Results filed as inconclusive are left out. Where a structure was tested more than once in an assay, its records may differ in their call. Calls of active or inactive are those of the source. Unless noted, the call rests on the fitted dose curve.
Key:
[1] = qHTS assay to identify small molecule agonists of the sonic hedgehog signaling (Shh) pathway (AID 1259368);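 further: NIH/3T3-derived 3T3Gli1-Luc cells carrying a stable Gli1-driven firefly luciferase reporter; series mostly up to about 92 µM; nearly all actives have a fitted effect of over 15% in size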
In short: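 Quantitative high-throughput format using a Gli1-driven firefly luciferase reporter line derived from NIH/3T3 cells. After a 24 hr compound treatment at 37 C and 5% CO2, luminescence reported Gli1 response element activity.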

[2] = qHTS assay to identify small molecule antagonists of the sonic hedgehog signaling (Shh) pathway (AID 1259369); further: nearly all actives have a fitted effect of over 45% in size; further: potency means the concentration at half of the fitted maximal effect
In short: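 Stable Gli1-Luc reporter NIH/3T3 clone; quantitative HTS in stimulated mode with conditioned medium. Luminescence measured after 24hr compound treatment at 37 C.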

[3] = target: Estrogen receptor beta (Homo sapiens) (UniProt Q92731); experiment: qHTS assay to identify small molecule agonists of the estrogen receptor beta (ER-beta) signaling pathway (AID 1259377; active means well fitted activation curve with a large enough effect in the signal ratio in the repeat runs, not every such curve was filed as active; the % refers to the signal ratio)
In short: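 qHTS in ER-beta-UAS-bla HEK293T cells: 6 hr settling, then 16 hr compound at 37C, then LiveBLAzer substrate 2 h at RT before fluorescence reading.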

[4] = target: Estrogen receptor beta (Homo sapiens) (UniProt Q92731); experiment: qHTS assay to identify small molecule antagonists of the estrogen receptor beta (ER-beta) signaling pathway (AID 1259378; active means well fitted inhibition curve with a large enough effect in the signal ratio in the repeat runs, not every such curve was filed as active; the % refers to the signal ratio)
In short: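 Antagonist mode: compounds added to beta-lactamase reporter HEK293T ER-beta-UAS cells stimulated with E2 (1nM final), 16 hr at 37C. LiveBLAzer B/G FRET substrate, 2 hours room temperature, fluorescence read-out.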

[5] = qHTS assay to identify small molecule agonists of the androgen receptor (AR) signaling pathway in the presence of an antagonist - cell viability counter screen (AID 1259379; active means well fitted curve in the direction sought with a large enough effect in the repeat runs; an effect the other way counts as inactive or inconclusive;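 further: MDA-kb2 human breast cancer cells carrying an MMTV luciferase reporter; series mostly up to about 92 µM; nearly all actives have a fitted effect of over 25% in size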)
In short: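 Nilutamide-containing (3.0uM final) MDA-kb2 cultures, 3,000 cells/well, were treated with compounds across 15 concentrations. After 16 hr at 37C with no CO2, cell viability was determined by CellTiter-Fluor fluorescence in the luciferase assay wells.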

[6] = qHTS assay to identify small molecule agonists of the estrogen receptor beta (ER-beta) signaling pathway - cell viability counter screen (AID 1259380; active means well fitted curve in the direction sought with a large enough effect in the repeat runs; an effect the other way counts as inactive or inconclusive; further: nearly all actives have a fitted effect of over 30% in size)
In short: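 Steps: plate ER-beta-UAS-bla HEK293T cells, rest 6 hr; add compounds in DMSO; incubate 16 hr at 37C, 5% CO2; add FRET substrate 2 hr; add CellTiter-Glo, wait 30 min at room temperature; read luminescence.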

[7] = qHTS assay to identify small molecule antagonists of the estrogen receptor beta (ER-beta) signaling pathway - cell viability counter screen (AID 1259382; active means well fitted curve in the direction sought with a large enough effect in the repeat runs; an effect the other way counts as inactive or inconclusive;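 further: HEK293T cells carrying ER-beta-UAS-bla reporter stimulated with estradiol; series mostly up to about 92 µM; nearly all actives have a fitted effect of over 55% in size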)
In short: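 Viability is scored by CellTiter-Glo luminescence (30 min, room temperature) in ER-beta-UAS-bla HEK293T wells already read for reporter fluorescence. Compound exposure lasts 16 hr at 37C alongside 1nM 17-beta-estradiol in charcoal-stripped serum medium.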

[8] = target: Estrogen receptor (Homo sapiens) (UniProt P03372); experiment: qHTS assay to identify small molecule agonists of the estrogen receptor alpha (ER-alpha) signaling pathway in the presence of an antagonist (AID 1259383); further: top concentration of the series differs between compounds; nearly all actives have a fitted effect of over 15% in size
In short: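 Readout was ERE-driven luciferase luminescence in VM7Luc4E2 cells, which express full-length ER-alpha endogenously. Compounds were tested at 15 concentrations for 22hr alongside 10.0nM ICI-182,780 (final concentration).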

[9] = qHTS assay to identify small molecule agonists or antagonists of the thyroid stimulating hormone receptor (TSHR) signaling pathway - wild type cell line counter screen (AID 1259384)
In short: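 Counter screen in untransfected Hek293: compounds (15-point titration, triplicate) plus phosphodiesterase inhibitor Ro20-1724 added after 18 h plating; 30 min RT. Intracellular cAMP via competitive d2/cryptate immunoassay, 1 h incubation.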

[10] = target: Androgen receptor (Homo sapiens) (UniProt P10275); experiment: qHTS assay to identify small molecule agonists of the androgen receptor (AR) signaling pathway in the presence of an antagonist (AID 1259381); further: nearly all actives have a fitted effect of over 15% in size
In short: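 Reporter-gene luminescence from MDA-kb2 cells exposed 16hr at 37C (0% CO2) to 15-point compound titrations with 3.0uM final nilutamide as AR antagonist.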
On the % scale 0 is the no-effect control and ±100 the full control effect.

Sequence of Estrogen receptor (Homo sapiens) (P03372 whole entry, looked up): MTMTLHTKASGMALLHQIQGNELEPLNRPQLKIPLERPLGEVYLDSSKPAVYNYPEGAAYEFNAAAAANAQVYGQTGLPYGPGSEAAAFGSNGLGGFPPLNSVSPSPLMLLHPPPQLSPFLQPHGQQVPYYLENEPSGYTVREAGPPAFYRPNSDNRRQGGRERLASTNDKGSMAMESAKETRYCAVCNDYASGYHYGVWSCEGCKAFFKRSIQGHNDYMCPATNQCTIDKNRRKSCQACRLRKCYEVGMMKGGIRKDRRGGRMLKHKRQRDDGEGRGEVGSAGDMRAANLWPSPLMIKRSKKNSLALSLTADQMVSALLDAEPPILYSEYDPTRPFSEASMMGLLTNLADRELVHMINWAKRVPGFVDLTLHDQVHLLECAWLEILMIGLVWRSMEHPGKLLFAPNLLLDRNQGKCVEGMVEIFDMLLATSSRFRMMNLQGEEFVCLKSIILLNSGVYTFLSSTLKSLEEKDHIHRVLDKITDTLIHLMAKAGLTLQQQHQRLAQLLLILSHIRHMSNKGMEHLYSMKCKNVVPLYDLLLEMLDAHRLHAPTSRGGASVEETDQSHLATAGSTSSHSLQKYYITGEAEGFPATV
Sequence of Androgen receptor (Homo sapiens) (P10275 whole entry, looked up): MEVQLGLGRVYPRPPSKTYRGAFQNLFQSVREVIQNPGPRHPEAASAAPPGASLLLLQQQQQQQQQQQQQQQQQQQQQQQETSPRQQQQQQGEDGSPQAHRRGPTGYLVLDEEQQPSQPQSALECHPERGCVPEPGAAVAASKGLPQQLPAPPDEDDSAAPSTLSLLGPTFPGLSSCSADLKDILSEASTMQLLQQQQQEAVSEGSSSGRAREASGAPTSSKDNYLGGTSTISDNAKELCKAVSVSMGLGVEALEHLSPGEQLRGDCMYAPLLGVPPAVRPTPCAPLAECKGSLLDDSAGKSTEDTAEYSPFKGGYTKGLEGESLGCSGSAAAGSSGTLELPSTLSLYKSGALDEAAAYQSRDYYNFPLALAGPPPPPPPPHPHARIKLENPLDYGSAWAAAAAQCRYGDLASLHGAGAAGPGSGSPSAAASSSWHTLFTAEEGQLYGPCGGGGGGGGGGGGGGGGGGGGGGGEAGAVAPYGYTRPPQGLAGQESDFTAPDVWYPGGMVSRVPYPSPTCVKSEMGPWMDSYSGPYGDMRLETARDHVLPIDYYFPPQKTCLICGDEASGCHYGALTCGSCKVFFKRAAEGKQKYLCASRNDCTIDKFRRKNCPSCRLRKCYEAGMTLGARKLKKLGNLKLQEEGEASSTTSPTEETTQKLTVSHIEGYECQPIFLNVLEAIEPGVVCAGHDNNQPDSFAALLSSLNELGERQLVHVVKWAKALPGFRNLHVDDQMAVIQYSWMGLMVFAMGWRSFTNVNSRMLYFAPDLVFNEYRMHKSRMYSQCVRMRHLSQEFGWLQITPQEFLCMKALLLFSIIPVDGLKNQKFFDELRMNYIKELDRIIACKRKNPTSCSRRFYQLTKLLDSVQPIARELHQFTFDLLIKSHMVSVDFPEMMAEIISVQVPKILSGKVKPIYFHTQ
Sequence of Estrogen receptor beta (Homo sapiens) (Q92731 whole entry, looked up): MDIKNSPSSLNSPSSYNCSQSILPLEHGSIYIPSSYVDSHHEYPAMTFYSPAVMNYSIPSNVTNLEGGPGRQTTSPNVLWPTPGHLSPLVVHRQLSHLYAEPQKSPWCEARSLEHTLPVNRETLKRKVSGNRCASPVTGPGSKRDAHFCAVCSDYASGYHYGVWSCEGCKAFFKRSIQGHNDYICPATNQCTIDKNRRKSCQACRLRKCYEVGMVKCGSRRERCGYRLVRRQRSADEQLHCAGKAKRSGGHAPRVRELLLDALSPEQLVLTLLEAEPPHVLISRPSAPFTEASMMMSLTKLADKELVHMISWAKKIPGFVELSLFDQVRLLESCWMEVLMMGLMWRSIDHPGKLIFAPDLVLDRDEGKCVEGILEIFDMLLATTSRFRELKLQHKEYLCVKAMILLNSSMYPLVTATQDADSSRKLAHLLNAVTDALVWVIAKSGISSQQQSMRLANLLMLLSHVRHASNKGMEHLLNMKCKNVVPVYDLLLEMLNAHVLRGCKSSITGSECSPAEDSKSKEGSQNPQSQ

CC(C)CCCCCOC(=O)CCCCC(=O)OCCCCCC(C)C
inactive: Potency [1] | Potency [2] | Potency [3] | Potency [4] | Potency [5] | Potency [6] | Potency [7]

C=CC(C)=CCC=C(C)C
inactive: Potency [1] | Potency [2] | Potency [3] | Potency [4] | Potency [5] | Potency [6]

Cc1cc(O)c(C(C)C)cc1Cl
inactive: Potency [1] | Potency [3] | Potency [4] | Potency [5] | Potency [6] | Potency [7] | Potency [8] | outcome [9]
15.4 µM (active) and inactive: Potency [2]

CCCCCCCCCCCCCCC[C@H](O)[C@@H](N)CO
inactive: Potency [1] | Potency [2] | Potency [3] | Potency [4] | Potency [5] | Potency [6] | Potency [10] | Potency [8] | outcome [9]

COc1ccc(CCC(=O)c2c(O)cc(O[C@@H]3O[C@H](CO)[C@@H](O)[C@H](O)[C@H]3O[C@@H]3O[C@@H](C)[C@H](O)[C@@H](O)[C@H]3O)cc2O)cc1O
inactive: Potency [1] | Potency [2] | Potency [3] | Potency [4] | Potency [5] | Potency [6] | Potency [10] | Potency [7] | Potency [8] | outcome [9]

[O]=[Bi]
inactive: activity change [1] -0.104% [at 8.39 µM, stronger effect = higher value] | activation [3] 4.87% [at 8.39 µM] | activity, negative = inhibition [4] 1.25% [at 8.39 µM] | activity change, negative = cytotoxicity [5] 2.01% [at 8.39 µM] | activity change, negative = cytotoxicity [6] 4.86% [at 8.39 µM] | activity change, negative = cytotoxicity [7] -2.24% [at 8.39 µM] | activation [8] 0.802% [at 8.39 µM]
active: Potency [2] 1.67 µM

NC(=O)Nc1ccc(Cl)cc1
inactive: Potency [1] | Potency [2] | Potency [3] | Potency [4] | Potency [5] | Potency [6] | Potency [7] | Potency [8]

Cc1cnc(C)c(C)n1
inactive: Potency [1] | Potency [2]

CCCCCCOC(=O)C(C)C
inactive: Potency [1] | Potency [2] | Potency [3] | Potency [4] | Potency [5] | Potency [6]

CCn1cc(C(=O)O)c(=O)c2cc(F)c(N3CCNCC3)nc21
inactive: Potency [1] | Potency [2] | Potency [3] | Potency [4] | Potency [5] | Potency [6] | Potency [7] | Potency [8] | outcome [9]

C=CCCCCCCCCCCCCCCCC
inactive: activity change [1] 0.635% [at 8.39 µM, stronger effect = higher value] | activity change, negative = inhibition [2] 12.7% [at 8.39 µM] | activation [3] -1.08% [at 8.39 µM] | activity, negative = inhibition [4] 3.67% [at 8.39 µM] | activity change, negative = cytotoxicity [5] 0.762% [at 8.39 µM] | activity change, negative = cytotoxicity [6] 5.49% [at 8.39 µM] | activity change, negative = cytotoxicity [7] -0.694% [at 8.39 µM] | activation [8] -0.131% [at 8.39 µM] | cAMP activity change [9] -0.74% [at 8.39 µM]

CC(CCO)CCc1ccccc1 (configuration not stated)
inactive: Potency [1] | Potency [2] | Potency [3] | Potency [4] | Potency [5] | Potency [6] | Potency [7] | Potency [8]

CC(=O)Nc1ccc(N)cc1
inactive: Potency [1] | Potency [2] | Potency [3] | Potency [4] | Potency [5] | Potency [6] | Potency [10] | Potency [8] | outcome [9]

CCCCCCCCCOC(C)=O
inactive: Potency [1] | Potency [2] | Potency [3] | Potency [4] | Potency [5] | Potency [6] | Potency [7] | Potency [8] | outcome [9]

CC(=O)Nc1ccccc1C
inactive: Potency [1] | Potency [2] | Potency [3] | Potency [4] | Potency [5] | Potency [6] | Potency [7] | Potency [8] | outcome [9]

CCOC(=O)OCC
inactive: Potency [1] | Potency [2] | Potency [3] | Potency [4] | Potency [5] | Potency [6] | Potency [7] | Potency [8] | outcome [9]

CCC(C)=O
inactive: Potency [1] | Potency [2] | Potency [3] | Potency [4] | Potency [5] | Potency [6] | Potency [7]

CC(C)=CC=O
inactive: Potency [1] | Potency [2] | Potency [3] | Potency [4] | Potency [5] | Potency [6] | Potency [10] | Potency [8]

CN1CCCN=C1/C=C/c1cccs1
inactive: Potency [1] | Potency [2] | Potency [3] | Potency [4] | Potency [5] | Potency [6] | Potency [7] | Potency [8] | outcome [9]

Oc1cc(O)c(Cl)cc1Cl
inactive: Potency [1] | Potency [2] | Potency [3] | Potency [4] | Potency [5] | Potency [6] | Potency [7] | Potency [8] | outcome [9]

NCC1CCCC(CN)C1 (configuration not stated)
inactive: Potency [1] | Potency [2] | Potency [3] | Potency [4] | Potency [5] | Potency [6] | Potency [10] | Potency [7]

CCCCOC(=O)CCS
inactive: Potency [1] | Potency [2] | Potency [3] | Potency [4] | Potency [5] | Potency [6] | Potency [7] | Potency [8] | outcome [9]

From PubChem BioAssay (Tox21)
